{"source": "PubChem BioAssay (Tox21)", "note": "Records with an inconclusive call do not appear. The source made the active and inactive calls. Calls follow the shape of the full dose curve. % is scaled to controls: 0 for no effect and ±100 for the full control effect."}
{"test": "qHTS assay to identify small molecule agonists or antagonists of the thyroid stimulating hormone receptor (TSHR) signaling pathway - wild type cell line counter screen (AID 1259384)", "details": "HEK293 wild type, cAMP HTRF counter-screen, hits give high values; series mostly up to 92.4 µM; cAMP activity change: at the top concentration", "text": "U.S. Tox21 Program National Center for Advancing Translational Sciences [NCATS] NIH Chemical Genomics Center [NCGC] U.S. Environmental Protection Agency [EPA] National Institutes of Environmental Health Sciences [NIEHS] National Toxicology Program [NTP] U.S. Food and Drug Administration [FDA] Tox21 Assay Overview: TSHR is the receptor for thyrotropin (thyroid stimulating hormone or TSH), a member of the glycoprotein hormone family. TSH is released by the anterior pituitary gland and is the main regulator of thyroid gland growth and development. Upon binding circulating thyrotropin, a G-protein signal cascade activates adenylyl cyclase and […] cAMP concentration is increased. cAMP is a key second messenger involved extensively in cellular signal transduction pathways associated with the majority of G-protein coupled receptors (GPCRs). The activation of these GPCRs by neurotransmitters, lipids, nucleotides, peptides and hormones results in the activation or the inhibition of plasma membrane-bound adenylate cyclase through heterotrimeric G-proteins. A cell-based TSHR-Hek293 assay can be used to identify TSHR agonists. To eliminate the false positive compounds identified from screening a cell-based TSHR-Hek293 cell line, cAMP assay in a wild type Hek293 cells was used as a counter screening.\nTox21 Assay Protocol Summary: Hek293 cells (wild type) were dispensed at 800 cells/4 uL/well in 1536-well white plates using a Multidrop dispenser. After the assay plates were incubated at a 37 C/5% CO2 incubator for 18 hrs, 23 nL of compounds dissolved in DMSO, positive controls or DMSO only was transferred to the assay plate by a pin tool, followed by 1 ul medium containing Ro20-1724. After 30 min of incubation at room temperature, 2.5 ul/well of cAMP-d2 and 2.5 ul/well of anti-cAMP-cryptate were added respectively into the assay plates using a Flying Reagent Dispenser. The plates were incubated at room temperature for 1 hr. The fluorescence intensity in the plates was measured using an Envision plate reader. Each test compound was measured at 15 concentrations and in triplicates."}
{"smiles": "C=C(C)[C@@H]1CC=C(C)C(=O)C1", "cAMP activity change": "0.951% (inactive)"}
{"smiles": "CC(C)CCOC(=O)c1ccccc1", "cAMP activity change": "5.48% (inactive)"}
{"smiles": "CCO[Si](CC)(OCC)OCC", "cAMP activity change": "-5.78% (inactive)"}
{"smiles": "C/C(CC(C)C)=N\\O", "cAMP activity change": "-2.89% (inactive)"}
{"smiles": "CCCCCCCCCCCCCCCCCCOCCO", "cAMP activity change": "-0.284% [at 18.9 µM] (inactive)"}
{"smiles": "CCCSSCCC", "cAMP activity change": "1.81% (inactive)"}
{"smiles": "COC(=O)CCCCC(CCSS/C(CCO)=C(\\C)N(C=O)Cc1cnc(C)nc1N)SC(C)=O", "note": "(stereo not given)", "cAMP activity change": "2.14% [at 42.5 µM] (inactive)"}
{"smiles": "CCC(C)OC(C)CC", "note": "(stereo not given)", "cAMP activity change": "5.15% (inactive)"}
{"smiles": "COC(C)(OC)OC", "cAMP activity change": "-5.03% (inactive)"}
{"smiles": "Cc1c(Cl)cccc1Cl", "cAMP activity change": "6.75% (inactive)"}
{"smiles": "O=Cc1cc2ccccc2o1", "cAMP activity change": "-0.418% (inactive)"}
{"smiles": "CC(=O)CC(=O)Nc1ccc(C)cc1C", "cAMP activity change": "-2.2% (inactive)"}
{"smiles": "C=C(C)c1cccc(C(C)(C)N=C=O)c1", "cAMP activity change": "-3.37% (inactive)"}
{"smiles": "CC1(C)CC(OC(=O)CCCCCCCCC(=O)OC2CC(C)(C)NC(C)(C)C2)CC(C)(C)N1", "cAMP activity change": "-0.26% [at 18.9 µM] (inactive)"}
{"smiles": "Cc1ccc(N)cc1S(=O)(=O)O", "cAMP activity change": "-4.49% (inactive)"}
{"smiles": "CO/N=C(/C(=O)N[C@@H]1C(=O)N2C(C(=O)[O-])=C(C[n+]3ccn4ncccc43)CS[C@H]12)c1nsc(N)n1", "cAMP activity change": "3.49% [at 42.5 µM] (inactive)"}
{"smiles": "CN(C)CCOC(=O)C(c1ccccc1)C1(O)CCCC1", "note": "(stereo not given)", "cAMP activity change": "0.255% [at 42.5 µM] (inactive)"}
{"smiles": "C[C@H]1[C@@H](c2ccccc2)NC(=O)N1C", "cAMP activity change": "-0.176% (inactive)"}
{"smiles": "CO[Si](CCCn1c(=O)n(CCC[Si](OC)(OC)OC)c(=O)n(CCC[Si](OC)(OC)OC)c1=O)(OC)OC", "cAMP activity change": "-0.21% [at 42.5 µM] (inactive)"}
{"smiles": "NCC1(Cc2noc(=O)[nH]2)CCCCC1", "cAMP activity change": "-3.2% (inactive)"}
{"smiles": "CC1CCc2c(N3CCC(O)CC3)c(F)cc3c(=O)c(C(=O)O)cn1c23", "note": "(stereo not given)", "cAMP activity change": "-3.01% [at 42.5 µM] (inactive)"}
{"smiles": "O=C(O)CONC(=O)c1ccccc1", "cAMP activity change": "3.5% (inactive)"}
{"smiles": "CCCCCC(C)O", "note": "(stereo not given)", "cAMP activity change": "-4.01% (inactive)"}
{"smiles": "CC/C(C)=N\\O[Si](C)(O/N=C(\\C)CC)O/N=C(\\C)CC", "cAMP activity change": "-0.0901% (inactive)"}
{"smiles": "CC(C)OC(=O)OCOP(=O)(CO[C@H](C)Cn1cnc2c(N)ncnc21)OCOC(=O)OC(C)C", "cAMP activity change": "9.03% [at 42.5 µM] (inactive)"}
{"smiles": "Cc1ccc(C(=O)O)cc1[N+](=O)[O-]", "cAMP activity change": "4.08% (inactive)"}
{"smiles": "CCOc1ccccc1OCC1CNCCO1", "note": "(stereo not given)", "cAMP activity change": "1.22% [at 42.5 µM] (inactive)"}
{"smiles": "O=C1c2ccccc2C(=O)c2cc(Cl)ccc21", "cAMP activity change": "2.64% [at 8.39 µM] (inactive)"}
{"smiles": "CC(C)C1OCCN1CCOC(=O)NCCCCCCNC(=O)OCCN1CCOC1C(C)C", "note": "(stereo not given)", "cAMP activity change": "-3.91% (inactive)"}
{"smiles": "CC(C)OC(=O)CCC(=O)OC(C)C", "cAMP activity change": "-0.189% (inactive)"}
{"smiles": "OC1OCCOC1O", "note": "(stereo not given)", "cAMP activity change": "3.23% (inactive)"}
{"smiles": "CCC/C=C(\\C=O)CC", "cAMP activity change": "-2.4% (inactive)"}
{"smiles": "CCC[C@@H]1C[C@@H](C(=O)N[C@@H]([C@H]2O[C@H](SC)[C@H](O)[C@@H](O)[C@H]2O)[C@@H](C)O)N(C)C1", "cAMP activity change": "1.03% [at 42.5 µM] (inactive)"}
{"smiles": "CN(C)CCN(C)CCO", "cAMP activity change": "-2.94% (inactive)"}
{"smiles": "CC12CCC(C1)C(C)(C)C2O", "note": "(stereo not given)", "cAMP activity change": "-0.227% (inactive)"}
{"smiles": "COc1ccc2c(c1)c1c3n2CCN(C)C3=NCC1", "cAMP activity change": "2.35% [at 42.5 µM] (inactive)"}
{"smiles": "C/C=C(\\C)C(C)=O", "cAMP activity change": "-1.12% (inactive)"}
{"smiles": "[O]=[Mo](=[O])=[O]", "cAMP activity change": "-1.05% [at 18.9 µM] (inactive)"}
{"smiles": "CO[C@@]1(NC(=O)Cc2cccs2)C(=O)N2C(C(=O)O)=C(COC(N)=O)CS[C@@H]21", "cAMP activity change": "-1.92% [at 42.5 µM] (inactive)"}
{"smiles": "CC1OCCC1=O", "note": "(stereo not given)", "cAMP activity change": "4.15% (inactive)"}
